In the library only some 7.3% were active in any assay of this set; here they are far more common.
uPA surface inh: blocks generation of uPA at the cell surface. 330,000 compounds, 0.31% hits. AID 540303. Potency, µM (series often up to 38.3 µM), without a hit: at the top dose activity change, negative = inhibition, actives largely listed as inhibitors. cell surface uPA generation assay, qHTS; active = well fitted inhibition curve with a large enough effect; inconclusive = small, poorly fitted or top-dose-only effect; inactive = no such curve, though single readings can be large or run the other way; tested in mouse RAW 264.7 cells; note: % is set by controls: 0 for no effect and ±100 for the full control effect; nearly all actives have a fitted effect of over 55% in size
Rab9 prom act: activators of Rab9 promoter; Huh7 Rab9 promoter-luciferase reporter, luminescence, 24 h; Potency, µM (titrated, usually from 9.22 µM), without a hit: top-dose activation, negative = inhibition, most hits filed as activators; 320,000 compounds, 2.8% hits; AID 485297; note: % of control where 0% means no effect; nearly all actives have a fitted effect of over 60% in size
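Using Huh7 cells stably transfected with Rab9 promoter–luciferase, compounds were incubated 24 h at 37 °C, 5% CO2; luciferase luminescence was read 10 min after reagent addition.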
NPC1 promoter act: activates the NPC1 promoter; Huh7 NPC1 promoter luciferase reporter, 24 h; Potency, µM (top dose mostly 9.22 µM), for inactives: at the top dose activation, actives largely listed as activators; AID 485313; 320,000 compounds, 2.4% hits; note: % of control where 0% means no effect; nearly all actives have a fitted effect of over 60% in size
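Stable NPC1-promoter luciferase Huh7 line; cpd (DMSO) 24 h, 37 °C, 5% CO2; Amplite luciferase reagent 10 min RT; luminescence readout. qHTS format.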
FLuc counter: counter-screen for miR-21 project: firefly luciferase inhibitors or activators. purified FLuc, Km substrates, luminescence inhibition. Potency, µM (doses to about 57.5 µM), inactives show at the highest dose activity change, negative = inhibition, usual class: inhibitors. 360,000 compounds, 6.9% hits. AID 588342;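 note: plate controls were vehicle for no effect and reference inhibitor for full effect; nearly all actives have a fitted effect of over 55% in size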
Target sequence (P08659 whole entry, looked up): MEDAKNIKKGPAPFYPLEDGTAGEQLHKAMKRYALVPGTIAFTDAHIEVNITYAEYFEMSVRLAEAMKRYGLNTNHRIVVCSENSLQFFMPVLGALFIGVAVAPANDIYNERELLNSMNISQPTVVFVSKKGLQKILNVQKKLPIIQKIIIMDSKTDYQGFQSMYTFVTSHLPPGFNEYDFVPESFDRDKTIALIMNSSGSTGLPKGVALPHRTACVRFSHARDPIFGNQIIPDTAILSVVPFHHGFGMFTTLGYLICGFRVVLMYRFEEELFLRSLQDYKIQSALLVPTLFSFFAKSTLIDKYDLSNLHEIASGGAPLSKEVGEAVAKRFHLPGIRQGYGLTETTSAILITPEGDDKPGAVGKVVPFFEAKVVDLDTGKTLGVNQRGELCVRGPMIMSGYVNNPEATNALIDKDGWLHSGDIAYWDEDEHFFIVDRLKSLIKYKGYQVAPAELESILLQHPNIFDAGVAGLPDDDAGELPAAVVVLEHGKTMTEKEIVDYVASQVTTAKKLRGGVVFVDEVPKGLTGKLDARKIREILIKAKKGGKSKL
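Purified P. pyralis luciferase, 10 nM final, with Km-level 10 uM D-luciferin and 10 uM ATP in 50 mM Tris acetate pH 7.5, 10 mM Mg acetate, 0.01% Tween-20, 0.05% BSA; 6-point qHTS titration about 60 µM downward; luminescence read.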
ELG1 genotoxic: inducers of genotoxicity in HEK293T ELG1-luciferase cells; HEK293T ELG1-luciferase reporter, luminescence, 16 h; 330,000 compounds, 1.3% hits; AID 504466; Potency, µM (series often up to 46 µM), for inactives: at the highest dose activity change, positive = activation, hits mostly activators; note: % of control where 0% means no effect; nearly all actives have a fitted effect of over 60% in size
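Screening used a luciferase reporter fused to human ELG1 in HEK293T cells. Luminescence was read on a CCD plate imager after 16 hr exposure and 30 min ONE-Glo incubation.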
SMN2 splice up: increases expression of the SMN2 splice variant; 210,000 compounds, 2.8% hits; HEK293 SMN2-luciferase splicing reporter, luminescence, 30-36 h; AID 1458; Potency, µM (top dose mostly 46.1 µM), for inactives: top-dose activity change, positive = activation, most hits filed as activators; note: % of control where 0% means no effect; nearly all actives have a fitted effect of over 55% in size
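HEK293 cells carry an SMN2 minigene-luciferase reporter in which exon 7 inclusion puts luciferase in frame. Cells were seeded at 2000 cells/well, attached for 10-12 hours, then exposed to compounds for 30-36 hours at 37C before ONE-Glo luminescence.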
* marks the source's active call; other numbers are inactive results; ? = inconclusive; / = no result given; [ ] = dose if it differs, or a comment. Unless noted, calls come from the whole dose curve; as a rule, active = well fitted curve in the direction sought with a large enough effect; inconclusive = small, poorly fitted or top-dose-only effect, or another doubt; inactive = no such curve, though single readings can be large; an effect the other way counts as inactive or inconclusive. Potency is the fitted concentration of half-maximal effect.

SMILES	uPA surface inh	Rab9 prom act	NPC1 promoter act	FLuc counter	ELG1 genotoxic	SMN2 splice up
Nc1c(C(=O)Nc2ccc(Cl)cc2)oc2ccccc12	-27%	2.5µM*	1.4µM*	2.7µM*	2.3µM*	24%
CSC(C(=O)c1cc2ccccc2o1)c1ccccc1 (stereo not given)	5%	3.2µM*	?	?	9%	/
COc1ccc(/C=N/NC(=O)c2nonc2C)cc1	4%	?	18%	1.9µM*	?	?
Cc1ccc(C(=O)NCC(=O)OCC(=O)c2cc(C)n(Cc3ccco3)c2C)cc1	?	-3%	-1%	24µM*	6%	/
CCn1nc(C(=O)OCC(=O)Nc2nc(-c3ccc(OC)cc3)cs2)c2ccccc2c1=O	-15%	?	?	?	?	10µM*
Clc1ccc(-c2nnc(-c3cccc4ccccc34)o2)cc1	0%	/	/	/	/	/
Cn1cc(C(=O)Nc2ccccn2)c(=O)c2ccccc21	-2%	?	?	15µM*	?	/
CC(Oc1ccc2c3c(c(=O)oc2c1)CCC3)C(=O)NCC1CCC(C(=O)O)CC1 (stereo not given)	-12%	-1%	-4%	-3%	9%	/
COc1ccc2c(c1)-c1nc(NC(=O)c3cccs3)sc1CC2	-5%	20%	3%	19µM*	-1%	4%
COC(=O)c1cc2c(s1)-c1ccccc1OC2	-26%	-11%	8%	24µM*	10%	2%
O=C(O)c1cccc(COc2ccccc2Cl)c1	/	0.89µM*	?	0.15µM*	/	0.032µM*
Cc1ccc(NC(=O)c2cccc3ccccc23)cc1	-3%	?	?	15µM*	18%	/
CC(C)CC1(C)NC(=O)N(CC(=O)Nc2ccc3c(c2)CCC3)C1=O (stereo not given)	2%	3%	-5%	2%	0%	?
COc1ccc(NC(=O)Cn2c(=O)oc3cc(S(=O)(=O)N4CCCCC4C)ccc32)cc1 (stereo not given)	/	/	/	-17%	/	/
N/C(=N\OC(=O)/C=C/c1ccccc1Cl)c1ccncc1	-2%	0.71µM*	1.3µM*	0.85µM*	6%	1.4µM*
CCSc1ccccc1-c1nc(-c2ccncc2)no1	3%	29%	?	?	19%	/
O=C(c1ccc(-c2ccccc2Cl)o1)N1CCN(c2ccccc2O)CC1	1%	2%	12%	?	-1%	/
Cn1ncc2c(Nc3cccc(C#N)c3)ncnc21	/	/	/	-3%	/	/
COCCNC(=O)c1cc(-c2ccc3c(c2)OCO3)on1	2%	2.5µM*	1.6µM*	6.7µM*	?	11µM*
Clc1ccc(Cc2noc(-c3cccs3)n2)cc1	/	22%	?	13µM*	6.5µM*	0%
COc1cc(Cl)c(C)cc1Nc1nc2ccccc2n2cnnc12	/	/	/	-7%	/	-17%
Nc1cc(-c2ccc(Br)cc2)nc2cc(-c3ccccc3)nn12	-2%	-2%	-1%	?	-17%	-25%
CCOC(=O)Cc1csc(NC(=O)c2cc(C)c(C)s2)n1	4%	23%	?	8.5µM*	0%	/
CCc1ccccc1NC(=O)c1ccc(-c2csc(C)n2)cc1	-1%	?	3.5µM*	?	?	/
COCC(=O)Nc1cc(Cl)ccc1C	3%	1%	3%	-3%	0%	-1%
SMILES	uPA surface inh	Rab9 prom act	NPC1 promoter act	FLuc counter	ELG1 genotoxic	SMN2 splice up
CC(C)c1ccc(NC(=O)CN2C(=O)c3ccccc3S2(=O)=O)cc1	-2%	?	?	?	1%	/
O=C(Nc1ccc(F)cc1)c1cccc(C(=O)Nc2ccc(F)cc2)c1	9%	7%	4%	-1%	10%	/
Cc1sc(NC(=O)c2ccco2)c(CN2CCN(c3ccc(F)cc3)CC2)c1C	1%	0%	0%	?	-3%	-21%
CCC(=O)Nc1ccccc1-c1nc2ccccc2n(CC(=O)c2ccc(Cl)cc2)c1=O	/	/	/	-7%	/	/
CCN(CC)c1ccc(C=Nc2ccc(C)cc2)c(O)c1	1%	3%	0%	11µM*	1%	8%
COc1ccc(NC(=O)Nc2cccnc2)c(OC)c1	9%	-2%	1%	-10%	3%	7%
CCOC(=O)Cc1csc(NC(=O)c2ccc(Br)cc2)n1	?	0%	1%	21µM*	-3%	/
Cc1csc(Nc2cccc3ccccc23)n1	0%	7%	-1%	?	0%	5%
COC(=O)c1ccc2c(CCO)c[nH]c2c1	?	29%	?	24µM*	?	/
Cc1cc(NC(=S)Nc2ccc(C)c(Cl)c2)n[nH]1	6%	?	?	17µM*	?	18µM*
O=C(NC(=S)NNC(=O)c1ccccc1O)c1ccccc1	-5%	10%	-2%	24µM*	7%	/
O=C(N/N=C/c1cccnc1)c1cccc(Cl)c1	-3%	15%	19%	?	8%	/
Cc1nc(Cl)sc1C(=O)Nc1ccc(F)cc1	-4%	/	/	/	/	/
O=C(/C=C/Nc1ccccc1)c1ccc(Oc2ncccn2)cc1	-4%	2.2µM*	1.4µM*	2.1µM*	?	?
O=C(CSc1ccc2nnc(CCNS(=O)(=O)c3ccccc3)n2n1)Nc1ccccc1C(F)(F)F	/	/	/	-6%	/	/
CCO[C@@H]1OC(C(=O)NCc2nc3ccccc3[nH]2)=C[C@H](c2coc3ccccc3c2=O)[C@H]1CCCO	12%	/	/	/	/	/
CCN(CC(=O)N1CCCC1)S(=O)(=O)c1ccc(OC)cc1	0%	-1%	-3%	0%	0%	/
Cc1ccc(C(=O)c2c3ccc([N+](=O)[O-])cc3[n+]([O-])n2CCC(N)=O)cc1	1.4µM*	13%	15%	0%	15%	/
O=C(/C=C/Nc1ccc([N+](=O)[O-])cc1)c1ccc(Br)cc1	-1%	?	24%	-3%	?	23%
CN1CCN(C(=O)c2cccc(COc3cc(Cl)ccc3Cl)c2)CC1	/	1.1µM*	3.2µM*	?	?	10µM*
CC1(C)CC(=O)C(C=Nc2ccc(Cl)cn2)=C(O)C1	3%	0%	-4%	?	2%	-12%
COc1cccc(NC(=S)NC(=O)/C=C/c2ccco2)c1	-9%	25%	5%	17µM*	?	/
O=C(Nc1ccccc1)c1ccc(OC(=O)c2cc3ccccc3o2)cc1	/	14%	14%	2%	?	1%

From PubChem
